# From article PMC7862700, “An all-to-all approach to the identification of sequence-specific readers for epigenetic DNA modifications on cytosine”
# What was measured:
# Experiment in all cases: DAPPL (digital affinity profiling via proximity ligation, sequencing); 10 mM Tris-HCl pH 7.5, 50 mM NaCl, 1 mM DTT, 4% glycerol, room temperature, 30 min; GST-TFs on glutathione beads, 16-mer random dsDNA library, 0.1% formaldehyde crosslink after washing; high values mean tight binding
# FEV = biological target: T1, FEV (Homo sapiens, UniProt Q99581 1-238); conditions: protein: recombinant; tags: N-terminal GST; dsDNA, one strand shown
# T1 sequence: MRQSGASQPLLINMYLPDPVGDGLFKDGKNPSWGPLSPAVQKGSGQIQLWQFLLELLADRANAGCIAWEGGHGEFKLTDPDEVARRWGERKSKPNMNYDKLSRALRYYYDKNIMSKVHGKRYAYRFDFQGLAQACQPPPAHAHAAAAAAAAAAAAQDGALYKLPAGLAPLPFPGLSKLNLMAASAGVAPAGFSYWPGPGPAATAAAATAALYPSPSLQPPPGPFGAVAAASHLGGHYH
# Method in brief: (§1)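 Yeast served to express human transcription factors as GST fusions, which were then captured on glutathione beads and labelled with DNA barcodes. Pooled with a tag-only sample, they were incubated with 200 nmole of a 16-mer random double-stranded DNA library for 30 min at room temperature in Tris/NaCl/DTT/glycerol buffer, washed, crosslinked with 0.1% formaldehyde, ligated by proximity, amplified by PCR and sequenced. Dividing each hexamer's read frequency for a factor by its frequency for the tag-only sample gives the binding signal.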
# ETV5 = ETV5 (Homo sapiens, UniProt P41161 1-510); conditions: protein: recombinant; tags: N-terminal GST; dsDNA, one strand shown
# Method in brief: as §1
# HSF1 = HSF1 (Homo sapiens, UniProt Q00613 1-529); conditions: protein: recombinant; tags: N-terminal GST; chain copies: 3; dsDNA, one strand shown
# Method in brief: as §1
# SPIC = biological target: T2, SPIC (Homo sapiens, UniProt Q8N5J4 1-248); conditions: protein: recombinant; tags: N-terminal GST; dsDNA, one strand shown
# T2 sequence: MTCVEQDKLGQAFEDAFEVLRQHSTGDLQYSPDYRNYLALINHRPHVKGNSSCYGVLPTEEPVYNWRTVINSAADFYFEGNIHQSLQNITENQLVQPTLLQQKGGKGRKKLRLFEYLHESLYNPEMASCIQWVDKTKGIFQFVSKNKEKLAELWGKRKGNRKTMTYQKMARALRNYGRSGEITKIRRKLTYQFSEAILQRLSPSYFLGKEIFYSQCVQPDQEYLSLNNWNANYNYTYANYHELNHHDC
# Method in brief: as §1
# ELF4 = ELF4 (Homo sapiens, UniProt Q99607 1-663); conditions: protein: recombinant; tags: N-terminal GST; dsDNA, one strand shown
# Method in brief: as §1
# ELK4 = biological target: T3, ELK4 (Homo sapiens, UniProt P28324-2 1-405); conditions: protein: recombinant; tags: N-terminal GST; dsDNA, one strand shown
# T3 sequence: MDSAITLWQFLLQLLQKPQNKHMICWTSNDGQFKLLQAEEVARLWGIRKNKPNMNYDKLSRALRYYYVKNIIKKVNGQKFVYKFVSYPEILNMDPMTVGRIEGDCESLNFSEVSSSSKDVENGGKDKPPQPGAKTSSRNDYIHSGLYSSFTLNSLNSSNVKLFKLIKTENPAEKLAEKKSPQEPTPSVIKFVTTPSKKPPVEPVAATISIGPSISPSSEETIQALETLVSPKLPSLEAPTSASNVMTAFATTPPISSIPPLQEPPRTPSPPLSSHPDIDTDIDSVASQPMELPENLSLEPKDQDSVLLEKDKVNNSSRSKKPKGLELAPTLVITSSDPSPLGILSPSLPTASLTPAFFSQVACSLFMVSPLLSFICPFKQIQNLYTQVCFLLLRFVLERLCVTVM
# Method in brief: as §1
# ETV2 = biological target: T4, ETV2 (Homo sapiens, UniProt O00321 1-342); conditions: protein: recombinant; tags: N-terminal GST; dsDNA, one strand shown
# T4 sequence: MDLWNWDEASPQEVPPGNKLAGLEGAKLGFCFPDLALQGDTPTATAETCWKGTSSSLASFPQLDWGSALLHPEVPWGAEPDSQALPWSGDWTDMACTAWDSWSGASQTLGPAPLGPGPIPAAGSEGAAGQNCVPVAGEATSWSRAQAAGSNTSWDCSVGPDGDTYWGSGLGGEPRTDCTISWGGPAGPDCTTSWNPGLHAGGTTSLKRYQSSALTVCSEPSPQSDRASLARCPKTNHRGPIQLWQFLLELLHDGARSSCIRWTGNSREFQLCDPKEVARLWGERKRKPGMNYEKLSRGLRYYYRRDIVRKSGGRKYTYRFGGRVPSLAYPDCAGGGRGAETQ
# Method in brief: as §1
# ELF3 = biological target: T5, ELF3 (Homo sapiens, UniProt P78545 1-371); conditions: protein: recombinant; tags: N-terminal GST; dsDNA, one strand shown
# T5 sequence: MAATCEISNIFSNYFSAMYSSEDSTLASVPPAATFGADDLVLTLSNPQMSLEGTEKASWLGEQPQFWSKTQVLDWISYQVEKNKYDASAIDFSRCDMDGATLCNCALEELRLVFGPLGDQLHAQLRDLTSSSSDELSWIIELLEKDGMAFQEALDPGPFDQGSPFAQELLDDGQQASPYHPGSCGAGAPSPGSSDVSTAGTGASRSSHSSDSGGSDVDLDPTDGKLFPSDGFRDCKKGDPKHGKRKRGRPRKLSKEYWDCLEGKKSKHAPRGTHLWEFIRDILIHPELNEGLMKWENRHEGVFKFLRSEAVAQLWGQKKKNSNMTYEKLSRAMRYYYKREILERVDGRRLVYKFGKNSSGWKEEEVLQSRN
# Method in brief: as §1
# CRX = CRX (Homo sapiens, UniProt O43186 1-299); conditions: protein: recombinant; tags: N-terminal GST; dsDNA, one strand shown
# Method in brief: as §1
# ETV1 = ETV1 (Homo sapiens, UniProt P50549 1-477); conditions: protein: recombinant; tags: N-terminal GST; dsDNA, one strand shown
# Method in brief: as §1
# ERF = biological target: T6, ERF (Homo sapiens, UniProt P50548 1-548); conditions: protein: recombinant; tags: N-terminal GST; dsDNA, one strand shown
# T6 sequence: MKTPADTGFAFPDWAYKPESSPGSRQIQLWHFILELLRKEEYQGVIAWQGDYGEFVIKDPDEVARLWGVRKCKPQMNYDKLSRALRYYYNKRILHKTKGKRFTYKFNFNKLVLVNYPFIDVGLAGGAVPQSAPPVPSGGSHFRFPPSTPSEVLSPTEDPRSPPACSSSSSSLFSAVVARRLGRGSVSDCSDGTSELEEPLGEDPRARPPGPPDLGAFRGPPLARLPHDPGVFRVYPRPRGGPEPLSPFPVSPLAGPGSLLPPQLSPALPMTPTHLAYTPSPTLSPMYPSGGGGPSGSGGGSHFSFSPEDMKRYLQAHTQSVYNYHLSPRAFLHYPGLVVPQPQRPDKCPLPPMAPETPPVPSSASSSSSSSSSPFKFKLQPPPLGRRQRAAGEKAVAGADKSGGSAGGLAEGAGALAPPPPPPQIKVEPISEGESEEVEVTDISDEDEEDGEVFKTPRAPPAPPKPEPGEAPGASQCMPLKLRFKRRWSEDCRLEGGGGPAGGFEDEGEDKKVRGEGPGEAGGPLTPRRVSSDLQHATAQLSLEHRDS
# Method in brief: as §1
# ETV3L = biological target: T7, ETV3L (Homo sapiens, UniProt Q6ZN32 1-361); conditions: protein: recombinant; tags: N-terminal GST; dsDNA, one strand shown
# T7 sequence: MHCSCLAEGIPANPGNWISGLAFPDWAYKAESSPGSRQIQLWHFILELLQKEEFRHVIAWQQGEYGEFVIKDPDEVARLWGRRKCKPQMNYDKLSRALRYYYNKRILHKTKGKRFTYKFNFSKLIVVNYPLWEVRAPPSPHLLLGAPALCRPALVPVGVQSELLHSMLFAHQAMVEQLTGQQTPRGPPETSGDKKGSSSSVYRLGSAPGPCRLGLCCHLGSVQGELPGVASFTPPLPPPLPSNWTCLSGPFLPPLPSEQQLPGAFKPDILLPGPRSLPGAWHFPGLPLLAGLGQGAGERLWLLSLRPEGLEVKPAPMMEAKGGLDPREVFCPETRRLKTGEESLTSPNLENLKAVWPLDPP
# Method in brief: as §1
# ETS2 = biological target: T8, ETS2 (Homo sapiens, UniProt P15036 1-469); conditions: protein: recombinant; tags: N-terminal GST; dsDNA, one strand shown
# T8 sequence: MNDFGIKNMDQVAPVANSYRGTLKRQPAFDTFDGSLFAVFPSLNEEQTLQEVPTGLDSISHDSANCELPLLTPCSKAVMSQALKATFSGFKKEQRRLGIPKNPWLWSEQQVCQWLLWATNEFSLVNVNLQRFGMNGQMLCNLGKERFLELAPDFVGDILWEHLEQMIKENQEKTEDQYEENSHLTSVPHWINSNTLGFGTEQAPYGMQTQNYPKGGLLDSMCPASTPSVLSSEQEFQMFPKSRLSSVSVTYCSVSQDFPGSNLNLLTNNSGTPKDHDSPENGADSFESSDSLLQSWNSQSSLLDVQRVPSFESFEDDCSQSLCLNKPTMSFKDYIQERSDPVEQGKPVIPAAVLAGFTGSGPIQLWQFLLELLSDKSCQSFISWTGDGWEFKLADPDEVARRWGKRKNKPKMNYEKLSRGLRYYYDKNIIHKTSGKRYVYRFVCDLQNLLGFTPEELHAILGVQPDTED
# Method in brief: as §1
# SPDEF = biological target: T9, SPDEF (Homo sapiens, UniProt O95238 1-335); conditions: protein: recombinant; tags: N-terminal GST; dsDNA, one strand shown
# T9 sequence: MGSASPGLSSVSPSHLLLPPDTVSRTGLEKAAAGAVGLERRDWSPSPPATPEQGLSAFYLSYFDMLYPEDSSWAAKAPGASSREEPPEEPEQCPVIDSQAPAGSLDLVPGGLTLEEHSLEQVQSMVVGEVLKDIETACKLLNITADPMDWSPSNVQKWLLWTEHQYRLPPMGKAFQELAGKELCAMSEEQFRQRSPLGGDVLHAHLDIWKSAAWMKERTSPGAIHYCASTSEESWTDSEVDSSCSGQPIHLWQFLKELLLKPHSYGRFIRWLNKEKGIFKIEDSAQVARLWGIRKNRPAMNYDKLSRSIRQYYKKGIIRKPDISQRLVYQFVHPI
# Method in brief: as §1
# ETV7 = biological target: T10, ETV7 (Homo sapiens, UniProt Q9Y603 1-341); conditions: protein: recombinant; tags: N-terminal GST; dsDNA, one strand shown
# T10 sequence: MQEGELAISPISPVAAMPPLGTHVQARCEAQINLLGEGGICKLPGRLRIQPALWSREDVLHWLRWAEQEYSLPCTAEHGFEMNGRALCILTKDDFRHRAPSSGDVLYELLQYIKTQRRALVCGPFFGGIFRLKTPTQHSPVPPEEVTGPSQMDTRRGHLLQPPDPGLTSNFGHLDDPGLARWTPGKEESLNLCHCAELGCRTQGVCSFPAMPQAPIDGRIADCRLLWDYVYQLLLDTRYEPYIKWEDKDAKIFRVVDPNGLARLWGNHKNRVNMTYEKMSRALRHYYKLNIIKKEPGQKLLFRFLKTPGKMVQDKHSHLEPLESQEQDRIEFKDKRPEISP
# Method in brief: as §1
# ELF5 = biological target: T11, ELF5 (Homo sapiens, UniProt Q9UKW6-2 1-255); conditions: protein: recombinant; tags: N-terminal GST; dsDNA, one strand shown
# T11 sequence: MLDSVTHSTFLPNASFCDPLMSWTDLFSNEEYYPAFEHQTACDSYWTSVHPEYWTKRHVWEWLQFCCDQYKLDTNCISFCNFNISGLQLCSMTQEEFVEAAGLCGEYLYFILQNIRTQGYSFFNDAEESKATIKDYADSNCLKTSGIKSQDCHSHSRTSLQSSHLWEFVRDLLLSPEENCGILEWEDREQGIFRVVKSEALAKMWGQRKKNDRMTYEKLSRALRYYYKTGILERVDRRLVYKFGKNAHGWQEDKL
# Method in brief: as §1
# ETV3 = biological target: T12, ETV3 (Homo sapiens, UniProt P41162-2 1-143); conditions: protein: recombinant; tags: N-terminal GST; dsDNA, one strand shown
# T12 sequence: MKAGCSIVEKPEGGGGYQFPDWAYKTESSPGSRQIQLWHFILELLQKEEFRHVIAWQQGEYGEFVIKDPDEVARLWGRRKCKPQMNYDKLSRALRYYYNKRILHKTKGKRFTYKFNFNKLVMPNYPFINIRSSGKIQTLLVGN
# Method in brief: as §1
# ETV6 = ETV6 (Homo sapiens, UniProt P41212 1-452); conditions: protein: recombinant; tags: N-terminal GST; dsDNA, one strand shown
# Method in brief: as §1
# Sequence of ETV6 (P41212 whole entry): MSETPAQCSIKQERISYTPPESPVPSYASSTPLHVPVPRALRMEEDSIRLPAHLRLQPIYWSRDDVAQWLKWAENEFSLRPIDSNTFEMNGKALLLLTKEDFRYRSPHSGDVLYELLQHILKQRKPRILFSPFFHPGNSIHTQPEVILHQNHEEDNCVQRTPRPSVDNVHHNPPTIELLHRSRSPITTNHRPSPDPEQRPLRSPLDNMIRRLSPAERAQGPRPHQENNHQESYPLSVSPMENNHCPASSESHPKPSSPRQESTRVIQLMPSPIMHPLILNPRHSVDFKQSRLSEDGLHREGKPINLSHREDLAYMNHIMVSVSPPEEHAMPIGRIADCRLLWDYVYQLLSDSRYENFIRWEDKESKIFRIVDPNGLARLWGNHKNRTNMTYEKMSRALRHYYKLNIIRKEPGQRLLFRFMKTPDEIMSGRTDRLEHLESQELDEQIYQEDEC
# Sequence of ETV5 (P41161 whole entry): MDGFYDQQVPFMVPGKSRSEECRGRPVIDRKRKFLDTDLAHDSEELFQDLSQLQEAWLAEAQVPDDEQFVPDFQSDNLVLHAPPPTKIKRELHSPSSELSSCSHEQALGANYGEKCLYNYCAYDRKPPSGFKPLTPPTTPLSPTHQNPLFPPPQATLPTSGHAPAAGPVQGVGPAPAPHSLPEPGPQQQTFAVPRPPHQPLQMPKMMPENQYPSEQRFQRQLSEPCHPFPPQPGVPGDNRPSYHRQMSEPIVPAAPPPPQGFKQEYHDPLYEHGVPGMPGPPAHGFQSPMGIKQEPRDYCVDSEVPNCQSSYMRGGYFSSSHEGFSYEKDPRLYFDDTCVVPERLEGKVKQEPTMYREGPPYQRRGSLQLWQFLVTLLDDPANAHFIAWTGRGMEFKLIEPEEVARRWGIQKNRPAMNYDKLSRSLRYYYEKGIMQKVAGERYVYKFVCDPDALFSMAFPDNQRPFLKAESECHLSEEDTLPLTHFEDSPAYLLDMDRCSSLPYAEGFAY
# Sequence of CRX (O43186 whole entry): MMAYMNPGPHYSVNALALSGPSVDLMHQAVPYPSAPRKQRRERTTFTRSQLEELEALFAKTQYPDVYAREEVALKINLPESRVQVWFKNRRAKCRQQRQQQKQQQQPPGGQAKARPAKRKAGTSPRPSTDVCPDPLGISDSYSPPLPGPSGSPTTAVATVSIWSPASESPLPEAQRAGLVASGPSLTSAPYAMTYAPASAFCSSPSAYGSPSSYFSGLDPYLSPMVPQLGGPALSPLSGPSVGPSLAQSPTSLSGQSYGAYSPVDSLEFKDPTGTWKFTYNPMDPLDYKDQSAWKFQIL
# Sequence of ETV1 (P50549 whole entry): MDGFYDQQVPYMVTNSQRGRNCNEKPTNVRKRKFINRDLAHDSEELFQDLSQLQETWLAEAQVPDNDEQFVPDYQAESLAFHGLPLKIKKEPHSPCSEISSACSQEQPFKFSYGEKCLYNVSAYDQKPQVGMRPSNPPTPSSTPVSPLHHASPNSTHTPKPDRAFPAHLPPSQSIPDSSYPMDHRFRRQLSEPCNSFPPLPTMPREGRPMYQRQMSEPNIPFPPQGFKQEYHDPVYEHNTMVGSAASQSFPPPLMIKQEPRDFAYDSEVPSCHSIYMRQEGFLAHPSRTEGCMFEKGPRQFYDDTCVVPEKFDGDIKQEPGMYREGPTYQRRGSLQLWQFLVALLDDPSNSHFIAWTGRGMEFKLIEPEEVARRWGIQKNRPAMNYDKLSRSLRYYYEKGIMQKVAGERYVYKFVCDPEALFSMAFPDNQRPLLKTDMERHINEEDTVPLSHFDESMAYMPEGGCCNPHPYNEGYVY
# Sequence of ELF4 (Q99607 whole entry): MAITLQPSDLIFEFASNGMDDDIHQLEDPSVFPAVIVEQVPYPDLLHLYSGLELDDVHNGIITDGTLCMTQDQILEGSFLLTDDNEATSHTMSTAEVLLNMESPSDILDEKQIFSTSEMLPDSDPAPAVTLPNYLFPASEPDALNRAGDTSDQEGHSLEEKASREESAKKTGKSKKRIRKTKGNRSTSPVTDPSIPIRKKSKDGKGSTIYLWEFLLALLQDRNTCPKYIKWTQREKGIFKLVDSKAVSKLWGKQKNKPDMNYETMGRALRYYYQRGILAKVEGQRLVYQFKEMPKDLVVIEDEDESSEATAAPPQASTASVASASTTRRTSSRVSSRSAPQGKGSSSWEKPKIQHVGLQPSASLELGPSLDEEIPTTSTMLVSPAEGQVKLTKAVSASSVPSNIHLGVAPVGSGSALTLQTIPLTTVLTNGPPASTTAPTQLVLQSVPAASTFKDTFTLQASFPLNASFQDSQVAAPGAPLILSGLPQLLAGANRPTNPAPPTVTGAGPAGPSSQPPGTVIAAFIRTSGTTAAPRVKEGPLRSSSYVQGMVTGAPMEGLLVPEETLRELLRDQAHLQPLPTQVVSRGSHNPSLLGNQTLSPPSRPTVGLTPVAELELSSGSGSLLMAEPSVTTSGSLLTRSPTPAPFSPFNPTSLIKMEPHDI
# Sequence of HSF1 (Q00613 whole entry): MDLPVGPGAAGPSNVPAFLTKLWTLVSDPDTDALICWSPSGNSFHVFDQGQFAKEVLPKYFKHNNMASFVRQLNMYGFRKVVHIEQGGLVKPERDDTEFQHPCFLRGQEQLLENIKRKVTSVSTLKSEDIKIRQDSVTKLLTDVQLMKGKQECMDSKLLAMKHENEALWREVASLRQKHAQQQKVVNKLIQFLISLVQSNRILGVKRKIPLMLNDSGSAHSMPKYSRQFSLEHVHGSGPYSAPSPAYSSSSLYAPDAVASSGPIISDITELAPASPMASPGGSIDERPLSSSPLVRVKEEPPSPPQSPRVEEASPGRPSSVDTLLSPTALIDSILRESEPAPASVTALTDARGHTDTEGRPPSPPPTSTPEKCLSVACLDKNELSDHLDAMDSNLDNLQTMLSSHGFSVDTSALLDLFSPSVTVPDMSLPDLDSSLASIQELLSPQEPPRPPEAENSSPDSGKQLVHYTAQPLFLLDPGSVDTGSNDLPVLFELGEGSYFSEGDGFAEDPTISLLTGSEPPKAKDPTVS
sequence,measurement,setting,value
CTTGTA,binding signal,FEV,"1.32 fold enrichment (6-mer frequency, TF over GST control)"
same,binding signal,ETV5,"1.33 fold enrichment (6-mer frequency, TF over GST control)"
same,binding signal,HSF1,"1.34 fold enrichment (6-mer frequency, TF over GST control)"
same,binding signal,SPIC,"1.22 fold enrichment (6-mer frequency, TF over GST control)"
same,binding signal,ELF4,"1.37 fold enrichment (6-mer frequency, TF over GST control)"
same,binding signal,ELK4,"1.64 fold enrichment (6-mer frequency, TF over GST control)"
same,binding signal,ETV2,"1.41 fold enrichment (6-mer frequency, TF over GST control)"
same,binding signal,ELF3,"1.27 fold enrichment (6-mer frequency, TF over GST control)"
same,binding signal,CRX,"1.27 fold enrichment (6-mer frequency, TF over GST control)"
same,binding signal,ETV1,"1.41 fold enrichment (6-mer frequency, TF over GST control)"
same,binding signal,ERF,"1.45 fold enrichment (6-mer frequency, TF over GST control)"
same,binding signal,ETV3L,"1.26 fold enrichment (6-mer frequency, TF over GST control)"
same,binding signal,ETS2,"1.44 fold enrichment (6-mer frequency, TF over GST control)"
same,binding signal,SPDEF,"1.45 fold enrichment (6-mer frequency, TF over GST control)"
same,binding signal,ETV7,"1.17 fold enrichment (6-mer frequency, TF over GST control)"
same,binding signal,ELF5,"1.36 fold enrichment (6-mer frequency, TF over GST control)"
same,binding signal,ETV3,"1.48 fold enrichment (6-mer frequency, TF over GST control)"
same,binding signal,ETV6,"1.37 fold enrichment (6-mer frequency, TF over GST control)"
